Screens as filed in PubChem.
The list is not random: actives were taken first. Their share in the collection is about 7.3%.
SMN2 splice enh: qHTS Assay for Enhancers of SMN2 Splice Variant Expression; HEK293 SMN2-luciferase splicing reporter, luminescence, 30-36 h; Potency, µM (highest dose often 46.1 µM), without a hit: at the highest dose activity change, positive = activation, actives largely listed as activators; 210,000 compounds, 2.8% hits; note: % of control where 0% means no effect; nearly all actives have a fitted effect of over 55% in size
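HEK293 cells carry an SMN2 […]–luciferase reporter in which exon 7 inclusion puts luciferase in frame. Cells were plated 10-12 h before compound addition, then incubated 30-36 h at 37C. ONE-Glo luminescence was read; sodium butyrate at 4.5 mM final served as control.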
NPC1 prom act: qHTS Assay for NPC1 Promoter Activators | Huh7 NPC1 promoter luciferase reporter, 24 h | Potency, µM (titrated, usually from 9.22 µM), for inactives: at the top dose activation, most hits filed as activators | 320,000 compounds, 2.4% hits | AID 485313, 2010; note: % of control where 0% means no effect; nearly all actives have a fitted effect of over 60% in size
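Huh7 reporter cells (NPC1 promoter driving luciferase) are dosed with compound for 24 h at 37 °C, 5% CO2; luciferase detection reagent is then added and luminescence measured after 10 min at ambient temperature.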
Rab9 prom act: qHTS Assay for Rab9 Promoter Activators. 320,000 compounds, 2.8% hits. Potency, µM (highest dose often 9.22 µM), inactives show top-dose activation, negative = inhibition, most hits filed as activators. Huh7 Rab9 promoter-luciferase reporter, luminescence, 24 h; note: % of control where 0% means no effect; nearly all actives have a fitted effect of over 60% in size
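Luminescence from Amplite-detected luciferase (10 minutes, ambient) reports Rab9 promoter activation. Before that, stable Rab9-luciferase Huh7 cells (1500/well, reduced-serum OP-MEM I plus 10% FBS) were exposed to compound for 24 hours at 37C.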
KinaseGlo FLuc: Counterscreen for Luciferase (Kinase-Glo TM) Inhibition | Luciferin 4-monooxygenase (Photuris pensylvanica), Q27757 | Kinase-Glo luciferase, ATP luminescence, 8 min | Potency, µM (series often up to 38.3 µM), for the others: at the highest dose activity change, negative = inhibition, hits mostly inhibitors | 200,000 compounds, 0.28% hits | AID 1379, 2008; note: % is set by controls: 0 for no effect and ±100 for the full control effect; nearly all actives have a fitted effect of over 60% in size
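Light output from Kinase-Glo luciferase with luciferin and 10 uM ATP in 50 mM imidazole pH 7.2, KCl, MgCl2, Tween 20, BSA; compound pin-delivered, 8-min ambient incubation, then luminescence read.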
FLuc modulator: qHTS profiling assay for firefly luciferase inhibitor/activator using purifed enzyme and Km concentrations of substrates (counterscreen for miR-21 project); Potency, µM (highest dose often 57.5 µM), for the others: at the top dose activity change, negative = inhibition, hits mostly inhibitors; Luciferin 4-monooxygenase (Photinus pyralis), P08659; 360,000 compounds, 6.9% hits; purified FLuc, Km substrates, luminescence inhibition;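 note: plate controls were vehicle for no effect and reference inhibitor for full effect; nearly all actives have a fitted effect of over 55% in size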
Target sequence (P08659 whole entry, looked up): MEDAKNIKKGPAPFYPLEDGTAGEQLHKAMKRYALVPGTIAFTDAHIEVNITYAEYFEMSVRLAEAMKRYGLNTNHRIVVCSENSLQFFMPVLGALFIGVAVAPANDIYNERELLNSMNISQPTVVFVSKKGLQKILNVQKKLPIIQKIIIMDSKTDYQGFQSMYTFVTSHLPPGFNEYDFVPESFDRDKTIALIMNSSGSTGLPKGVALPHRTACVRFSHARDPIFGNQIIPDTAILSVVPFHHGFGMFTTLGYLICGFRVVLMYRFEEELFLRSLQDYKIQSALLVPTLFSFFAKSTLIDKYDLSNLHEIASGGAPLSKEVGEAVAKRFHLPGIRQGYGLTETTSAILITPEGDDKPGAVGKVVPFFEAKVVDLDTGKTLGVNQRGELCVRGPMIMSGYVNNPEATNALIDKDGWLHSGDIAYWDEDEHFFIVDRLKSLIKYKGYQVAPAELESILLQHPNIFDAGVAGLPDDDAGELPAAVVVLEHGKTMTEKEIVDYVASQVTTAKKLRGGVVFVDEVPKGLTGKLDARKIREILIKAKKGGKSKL
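Purified P. pyralis luciferase, 10 nM final, with Km-level 10 uM D-luciferin and 10 uM ATP in 50 mM Tris acetate pH 7.5, 10 mM Mg acetate, 0.01% Tween-20, 0.05% BSA; 6-point qHTS titration about 60 µM downward; luminescence read.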
Active calls of the source: *; ? = inconclusive; / = no result shown; [ ] = remark or other dose. Calls come from the whole dose curve; as a rule, active = well fitted curve in the direction sought with a large enough effect; inconclusive = small, poorly fitted or top-dose-only effect, or another doubt; inactive = no such curve, though single readings can be large; an effect the other way counts as inactive or inconclusive. Potency is the fitted concentration of half-maximal effect.

SMILES	SMN2 splice enh	NPC1 prom act	Rab9 prom act	KinaseGlo FLuc	FLuc modulator
CCOc1ccc(NC(=O)Nc2ccc(Cc3ccncc3)cc2)cc1	/	1%	1%	/	0%
CC(C)Oc1ccc(C(=O)Nc2ccc(Cl)c(S(=O)(=O)Nc3ccc(Cl)cc3)c2)cc1	-70%	-2%	1%	-2%	15µM*
CCN(CC)c1ccc(/C=C(\C#N)c2ccccn2)cc1	1.4µM*	0.45µM*	0.13µM*	-11%	1.1µM*
CCOc1ccc(NC(=O)CCc2c(C)nc3cc(-c4ccc(Cl)cc4)nn3c2C)cc1	-17%	/	/	/	6.7µM*
COc1nc(C)ccc1-c1noc(-c2cccs2)n1	/	0.56µM*	0.5µM*	/	1.5µM*
Cc1ccc(-c2cc(C(=O)NCc3ccccn3)c3ccccc3n2)cc1	?	1%	25%	-5%	4.3µM*
CCC(=O)N1CCN(c2ccc(NC(=O)c3ccc4c(c3)OCCO4)cc2)CC1	2%	1%	22%	-3%	-2%
CCCCCCCCC1=NCCc2c1[nH]c1ccccc21	/	-3%	-8%	/	-11%
O=C(Nc1ccccc1)OCCNC(=O)c1cccc(Cl)c1	-21%	6%	-3%	2%	21µM*
Cc1cccc(C)c1-n1ncc(C(=O)N2CCN(c3ccccn3)CC2)c1C1CCN(C(=O)OC(C)(C)C)CC1	/	/	/	/	-4%
CCc1noc(C)c1C(=O)Nc1nc(-c2ccccc2)c(C(C)=O)s1	/	-1%	-9%	/	15µM*
Cn1c(SCCOc2ccccc2Cl)nnc1-c1cccs1	-5%	-1%	3%	6%	?
Cc1csc2nc(COC(=O)CNC(=O)c3ccccc3Cl)cc(=O)n12	/	/	/	/	3%
CC(C)(C)c1ccc(OCCn2cc(C(=O)c3ccco3)c3ccccc32)cc1	-3%	/	/	/	-4%
O=c1cc(-c2ccncc2)oc2ccccc12	-10%	8%	-6%	-8%	-9%
O=S1(=O)c2ccccc2N(Cc2cccc(Cl)c2)c2ccccc21	/	/	/	/	-20%
COc1cc(Cl)c(C)cc1NC(=O)c1cc2c(=O)oc3ccccc3c2s1	4%	/	/	/	-4%
O=C1c2ccccc2C(=O)c2cc(NC(=O)C3CC3)ccc21	11µM*	2.5µM*	2.2µM*	-5%	?
CC(/C=N/NC(=O)c1cc(-c2ccc(C)s2)[nH]n1)=C\c1ccccc1	27%	-7%	1%	1%	?
COc1ccc(/C=N/Nc2nc(N)cc(Cl)n2)cc1OC	14%	16%	24%	-5%	17µM*
Cc1c(C(=O)N2CCCC2)oc2c1-c1nn(CC(=O)NCc3cccc(Br)c3)cc1CC2	/	/	/	/	-18%
O=c1[nH]c(CCl)nc2cc(-c3ccc(F)cc3)sc12	/	0%	-43%	/	0.3µM*
CC1CCN(CC(=O)N2c3ccccc3Sc3cc4ccccc4cc32)CC1	-11%[9.22 µM]	/	/	-5%[7.66 µM]	/
O=C(Cn1c(=O)nc(-c2ccccc2)c2ccccc21)NCCc1ccc(Cl)cc1	/	/	/	/	-2%
O=C(O)CCCN1C(=O)/C(=C/c2ccc(-c3nc4ccccc4s3)o2)SC1=S	18µM*	10%	-1%	1%	-6%
SMILES	SMN2 splice enh	NPC1 prom act	Rab9 prom act	KinaseGlo FLuc	FLuc modulator
Cc1nn(-c2ccccc2)c2c1C(c1ccc([N+](=O)[O-])cc1)C(C#N)=C(N)O2 (stereo not given)	/	-4%	-1%	/	3%
[O-][n+]1c(CN2CCCCC2)nc2cccc3c2c1-c1ccccc1-3	10%[9.22 µM]	/	/	-7%[7.66 µM]	/
O=C(Nc1ccc(Cl)cc1)c1ccco1	/	2.8µM*	?	/	17µM*
COc1cccc(-c2nn(-c3ccc(F)cc3)cc2C(=O)NCC2CCCO2)c1 (stereo not given)	/	0%	-2%	/	17µM*
Cc1ccc(-c2ccc(/C=N/NC(=O)c3ccccc3O)o2)cc1	/	10%	13%	/	?
CCN(C(=O)CSc1nc2ccccc2nc1Cc1cccc(OC)c1)c1cccc(C)c1	/	/	/	/	-16%
CCc1cc(C(=O)NNC(=S)Nc2ccccc2C)cs1	14µM*	3.5µM*	2.8µM*	-9%	6.7µM*
COC(=O)COc1cccc(NC(=O)c2ccc(C)cc2)c1	-3%	-7%	-1%	-12%	12µM*
CCCCc1ccc(NC(=O)CSc2nc3ccccc3nc2N2CCOCC2)cc1	-2%	/	/	/	-8%
OCc1cnc(SCc2cccc(F)c2)n1Cc1ccc(F)cc1	/	/	/	/	4%
COc1cc2c3cc1Oc1c(OC)c(OC)cc4c1[C@@H](Cc1ccc(O)c(c1)Oc1ccc(cc1)C[C@@H]3N(C)CC2)CN(C)C4	1%[9.22 µM]	/	/	-1%[7.66 µM]	/
COc1ccc(C2=NN(C(=O)CSc3ncccn3)C(c3cccc(OC)c3OC)C2)cc1 (stereo not given)	-4%	1%	1%	2%	-2%
Cc1ccc2c(=O)c(C(=O)c3ccc(F)cc3)cn(CC(=O)NCCc3ccccc3)c2n1	/	/	/	/	4%
c1ccc(Oc2ccc(-c3ccn[nH]3)cc2)cc1	/	?	3.2µM*	/	11µM*
COc1cc(CNc2ncnc3c2[nH]c2ccc(C)cc23)cc(OC)c1	/	0%	-8%	/	27µM*
CC1Cc2cc(S(=O)(=O)NCc3ccc(Cl)cc3)ccc2N1C(=O)C1CCC1 (stereo not given)	/	/	/	/	-6%
CSc1nc2ncc(C#N)cn2n1	8%	4%	-1%	1%	-1%
CS(=O)(=O)c1cnc2c(-c3ccc(F)cc3)cnn2c1N	?	0.79µM*	1.1µM*	-2%	2.4µM*
COc1ccc(-c2cc3ncnc(Cl)c3s2)cc1	/	3.5µM*	?	/	3.4µM*
Cn1cc(/C=C/C(=O)c2ccccc2)c2ccccc21	/	1.6µM*	1.3µM*	/	0.54µM*
Cc1occc1C(=O)N/N=C/C=C/c1ccccc1[N+](=O)[O-]	-11%	2%	-2%	0%	?
COc1cccc(CNC(=O)c2ccc(-n3c(C)cc4c3CCC(C)C4)cc2)c1 (stereo not given)	/	/	/	/	2%
Oc1ccc(/C=N/Nc2nccnc2Cl)cc1	?	4µM*	3.2µM*	3.5µM*	11µM*
Cc1ccc(-n2c(C)cc(C(=O)COc3cccnc3[N+](=O)[O-])c2C)cc1	-42%	-2%	-5%	0%	17µM*
CCc1ccccc1-n1c(C)nc2cc(C(=O)NCCc3ccc(Cl)cc3)ccc21	/	/	/	/	-11%
CCc1ccc(OCC(=O)Nc2ncn[nH]2)c(Br)c1	?	/	/	/	1.1µM*
CCc1ccc(-n2c(=O)c3c4c(sc3n(CC(=O)NC(C)CC)c2=O)CCCC4)cc1 (stereo not given)	1%	/	/	/	-5%
